From PubChem BioAssay
This is one part of a sample in which hits are shown more often than they occur.
Methyltransferases: Primary Screen for Target Class Profiling of Small Molecule Inhibitors of Methyltransferases; purified enzyme, MTase-Glo SAH luminescence; active compounds read low; actives 3.9% (n = 25,000); AID 1745853, 2022; calls only at 40 µM; call rule not given here
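Each enzyme was assayed with SAM and its substrate. SAH formation detected by MTase-Glo luminescence; single-point 40 uM screen[…].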
Numbers without * were called inactive; i = inactive; + = active, no number; ! = not active in a repeat. On the % scale 0 is the no-effect control and ±100 the full control effect.

SMILES	Methyltransferases
CC1CCCC[C@H]2C(=O)C=C[C@H](O)[C@@H]2CC(=O)O1 (stereo partly drawn)	i
O=C(c1cccc([N+](=O)[O-])c1)N1CCc2c(c3ccccc3n2CC2CC2)C1	i
COc1ccccc1-n1cnc2cccnc21	i
Cn1cnc(S(=O)(=O)N2CC(c3nc(-c4ccncc4)no3)C2)c1	i
CCOc1ccc(-c2cc(NC(=O)c3c(F)cccc3F)c(C(=O)O)s2)cc1	+
C=C1[C@H]2[C@H](O[C@@H]3O[C@H](COC(=O)/C=C/c4cc(OC)c(O)c(OC)c4)[C@@H](O)[C@H](O)[C@H]3O)OC=C(C(=O)O)[C@H]2C[C@@H]1O	+
C[C@]1(O)CC[C@@H]2C(C(=O)O)=CO[C@@H](O[C@@H]3O[C@H](COC(=O)c4ccc(O)cc4)[C@@H](O)[C@H](O)[C@H]3O)[C@@H]21	i
CCCN1C(=O)c2c(C(=O)NCCc3ccc(C)cc3)ncn2CC1(C)C(=O)NCc1ccc(OC)cc1 (stereo not drawn)	i
COc1ccc(CNC(=O)[C@@H]2CCC[C@@H](NC(=O)C3CC3)CN(C)C(=O)C2)cc1	i
C=C1C(=O)O[C@@H]2[C@H]3O[C@]3(C)CCC=C(C)CC[C@@H]12	i
CC1CCN(CCNS(=O)(=O)c2ccc3c(c2)oc(=O)n3C)CC1	i
CCCC1c2cccn2CCN1C(=O)Nc1cc(Cl)ccc1OC (stereo not drawn)	i
CCCCN1C(=O)c2ccc(-c3ccccc3)n2CC1(C)C(=O)NC1CCCCCC1 (stereo not drawn)	i
CCOC(=O)c1cc2n(n1)CC(C)(C(=O)NC1CCCCCC1)N(c1ccc(C)cc1C)C2=O (stereo not drawn)	i
Cn1c(=O)c2ccc(C(=O)NC3CCCC3)cc2n2c(SCC(=O)Nc3cccc(F)c3)nnc12	i
O=C(N[C@H]1CCN2C(=O)c3cc(-c4ccc(Cl)cc4)ccc3NC(=O)[C@H]12)C1CCCC1	i
N#Cc1cc(-c2ccnc(Nc3ccc(N4CCOCC4)cc3)n2)ccc1OC1CCOCC1	i
CCCn1c(=O)c2ccccc2n2c(=O)n(Cc3ccccc3Cl)nc12	i
CCCN1CCCC2(CCN(C(=O)c3ccc4nc(C)sc4c3)C2)C1=O (stereo not drawn)	i
CC(C)c1cc2c(N3CCN(C4=NCC(C)(C)S4)CC3)ncnc2s1	+
COCCOCc1nc(C2CCCCN2C(=O)NCc2ccc(F)cc2)no1 (stereo not drawn)	i
Nc1nccc(-c2c(-c3ccc(F)cc3)ncn2C2CCCCC2)n1	i
Cc1ccc2c(c1)c1c3n2CCN(CC(O)CNC(C)C)C3CCC1 (stereo not drawn)	i
O=C(O)CNC(=O)CNC(=O)CNC(=O)CSC(=O)c1ccccc1	i
Fc1ccccc1CN1CCC[C@H]1c1nc(-c2ccnc(N3CCOCC3)c2)no1	i
SMILES	Methyltransferases
OC[C@H]1O[C@@H](Oc2ccccc2)[C@H](O)[C@@H](O)[C@@H]1O	i
Cc1cc(C)n(CCC(=O)N2CCC(C3CCN(S(C)(=O)=O)CC3)C2)n1 (stereo not drawn)	i
O=C(NCCCCCCNC(=O)c1cccnc1)c1cccnc1	i
O=C(Nc1cc(F)ccc1F)N1Cc2c(sc3c2CCCC3)-n2cccc2C1c1cccc(F)c1 (stereo not drawn)	i
O=C(NCCCNc1nc(Nc2cccc(CN3CCOCC3)c2)ncc1C1CC1)C1CCC1	+
c1ccc(Cn2c(-c3ccc(OCC(C4CCNCC4)n4c(-c5ccccc5)nc5ccccc54)cc3)nc3ccccc32)cc1 (stereo not drawn)	+
COc1ccc(CNC(=O)C2(C)Cn3cnc(C(=O)NCc4ccccc4Cl)c3C(=O)N2C2CC2)cc1 (stereo not drawn)	i
O=C1NC(=O)C(c2ccccc2[N+](=O)[O-])=C1Nc1ccc(O)c(Cl)c1	+
c1ccc(CCNc2nc3c(-c4ccccc4)nnn3c3ccccc23)cc1	i
O=C(O)c1cccc(CN2C(=O)/C(=C(\c3ccccc3)c3ccc(Cl)cc3)c3ccccc32)c1	+
c1ccc2c(c1)OCC(CCn1ccnc1-c1cc3n(n1)CCNC3)O2 (stereo not drawn)	i
N[C@@H](Cc1cc(I)c(Oc2ccc(O)c(I)c2)c(I)c1)C(=O)O	+!
CN(C)c1nc(NC2CCC(NCCc3ccc(Br)cc3OC(F)(F)F)CC2)nc2ccccc12 (stereo not drawn)	+
O=C(O)C1(Cc2cccc(Nc3nccs3)n2)CCC(Oc2cccc(Cl)c2F)CC1 (stereo not drawn)	+!
CCCn1c(=O)c2ccc(C(=O)NC3CCCC3)cc2n2c(=O)n(CC(=O)NC3CCCC3)nc12	i
CC(=O)c1ccc(Nc2nc3c(S(=O)(=O)c4ccccc4)nnn3c3ccc(Cl)cc23)cc1	i
CCN1CCN(C(=O)C2CCCN(Cc3ccncc3)CCC(=O)NCC2)CC1 (stereo not drawn)	i
Cc1noc2c(N3CCOCC3)cc(-c3cccnc3)nc12	i
COc1cc(-c2nnc3n(Cc4ccccc4Cl)c(=O)c4ccccc4n23)ccc1O	i
CC(C)=CCC[C@@](C)(O)[C@H]1CC[C@]2(C)[C@@H]1[C@H](O)CC1[C@@]3(C)CC[C@H](O[C@@H]4O[C@H](CO)[C@@H](O)[C@H](O)[C@H]4O[C@@H]4O[C@H](CO)[C@@H](O)[C@H](O)[C@H]4O)C(C)(C)[C@@H]3CC[C@]12C (stereo partly drawn)	i
Cc1ccc(N2C(=O)c3cc4occc4n3CC2(C)C(=O)NC2CCCCC2C)cc1 (stereo not drawn)	i
CC(C)c1cc(-c2n[nH]c(=O)n2-c2ccc3c(ccn3C)c2)c(O)cc1O	+
COC(=O)c1ncn2c1C(=O)N(Cc1ccc3c(c1)OCO3)C(C)(C(=O)NC1CCCC1)C2 (stereo not drawn)	i
O=C(Nc1nn(Cc2ccccc2)c2cccc(N3CCOCC3)c12)C1CCC1	i
CN(C)C/C=C/C(=O)Nc1cccc(C(=O)Nc2cccc(Nc3ncc(Cl)c(-c4c[nH]c5ccccc45)n3)c2)c1	+
SMILES	Methyltransferases
O=C(NC1CCCCC1)c1ccc2c(=O)nc3c(-c4ccc(F)cc4)n[nH]n3c2c1	i
Cc1noc([C@@H]2C[C@H](NC(=O)C3CCCCC3)CN2C)n1	i
COC(=O)CC(O)CC(O)/C=C/c1c(C)ccc2c1C(OC(C)=O)CC(C)C2 (stereo not drawn)	i
COc1cccc(N2C(=O)c3ccc(-c4ccco4)n3CC2(C)C(=O)NC2CCCC2)c1 (stereo not drawn)	i
CCCN(CCC)CCCN1C(=O)c2cc3occc3n2CC1(C)C(=O)NC1CCCCCC1 (stereo not drawn)	i
CC1(C(=O)NC2CCCC2)Cn2c(c(-n3cccc3)c3ccccc32)C(=O)N1Cc1cccs1 (stereo not drawn)	i
CC1=CCC(O)C2(C)CCC3C(C)C(=O)OC3C12 (stereo not drawn)	+
CCC1c2ccc(C)n2CCN1C(=O)Nc1cccc(Cl)c1 (stereo not drawn)	i
